# Assay results as given in PubChem BioAssay (NCATS).
# Active and inactive are the calls of the source. Where a call stands in place of a potency, no number is given. The call rests on the fitted dose curve; in most records, active means well fitted curve in the direction sought with a large enough effect; inconclusive means small, poorly fitted or top-dose-only effect, or another doubt; inactive means no such curve, though single readings can be large or run the other way.
# Biological target: Guanine nucleotide-binding protein G(i) subunit alpha-1 (Homo sapiens) (UniProt P63096)
# Sequence (P63096 whole entry, looked up): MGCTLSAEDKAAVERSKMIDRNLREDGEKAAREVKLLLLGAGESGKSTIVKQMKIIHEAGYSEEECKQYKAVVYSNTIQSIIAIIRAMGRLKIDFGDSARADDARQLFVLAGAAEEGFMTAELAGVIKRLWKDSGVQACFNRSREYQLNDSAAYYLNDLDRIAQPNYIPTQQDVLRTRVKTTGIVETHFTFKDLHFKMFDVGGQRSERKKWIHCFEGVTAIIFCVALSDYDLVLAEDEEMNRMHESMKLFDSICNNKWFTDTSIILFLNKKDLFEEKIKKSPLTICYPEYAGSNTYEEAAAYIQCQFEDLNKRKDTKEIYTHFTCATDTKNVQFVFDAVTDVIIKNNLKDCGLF
# Assay: qHTS Assay for Inhibitors of RGS12 GoLoco Motif Activity (Green Fluorophore) (AID 879)
# Conditions: Galphai1/FITC-RGS12 GoLoco peptide, fluorescence polarization; series mostly up to 57.1 µM
# Description: Assay Overview: NIH Molecular Libraries Screening Centers Network [MLSCN] NIH Chemical Genomics Center [NCGC] MLSCN Grant: NS053754-01 Assay Provider: Siderovski, David P, University of North Carolina at Chapel Hill G-protein-coupled receptors (GPCRs) are major targets for drug discovery. The regulator of G-protein signaling (RGS)-protein family has important roles in GPCR signal transduction. RGS proteins contain a conserved RGS-box, which is often accompanied by other signaling regulatory elements. RGS proteins accelerate the deactivation of G proteins to reduce GPCR signaling; however, some also have an effector function and transmit signals. Combining GPCR agonists with RGS inhibitors should potentiate responses, and could markedly increase the agonist's regional specificity. The diversity of RGS proteins with highly localized and dynamically regulated distributions in brain makes them attractive targets for pharmacotherapy of central nervous system disorders. […] A complex of Gai1 and fluorescently labeled G-alpha-binding peptide (the "GoLoco motif") derived from RGS12 is incubated with library members. Inhibitors of the binding are detected by a decrease in the fluorescence polarization (FP) of the fluorophore. Protein was supplied by Prof. David Siderovski, University of North Carolina at Chapel Hill.
# Assay Protocol: Reagents/Controls: Assay Buffer: 10 mM Tris-HCl, 150 mM NaCl, 0.1 mM GDP (prepared fresh), and 0.05% NP40 at pH 7.5. […] 10 nM FITC labeled peptide/50 nM protein in columns 1, 2, 5 - 48. Titration of unlabeled peptide control ([H][…][NH2], custom synthesized and HPLC-purified by Tufts University Core Facility) from 10 mM, then 1:2 dilution, 16-point in duplicate, pin-transferred to column 2, rows 1 to 32. Column 1 is neutral. FITC-labeled RGS12-GoLoco peptide was custom-synthesized and HPLC-purified by Michael Berne of Tufts University Assay Steps. Four uL of reagents were dispensed to 1536-well Greiner black solid-bottom plates. Compounds and controls (23 nL) were transferred via Kalypsys PinTool. The plates were incubated for 10 min at room temperature, and then read on ViewLux (Perkin-Elmer) High-throughput CCD imager using FITC polarization filter sets for the fluorescein-labeled decapeptide probe.During dispense, reagent bottles were kept submerged into 4 deg C water bath and all liquid lines were covered with aluminum foil to minimize probe and protein degradation. All screening operations were performed on a Kalypsys robotic system (Kalypsys, Inc., San Diego, CA) containing one RX-130 and two RX-90 anthropomorphic robotic arms.
# Potency means the concentration at half of the fitted maximal effect.
row,Structure (SMILES),Potency
1,Clc1cc(I)cc(Cl)c1NC1=NCCN1,inactive
2,NC(=O)c1cc(N2CC2)c([N+](=O)[O-])cc1[N+](=O)[O-],inactive
3,C[N+](C)(C)CC#CCN1CCCC1=O,inactive
4,COc1ccc2[nH]c3c(c2c1)CCNC3,inactive
5,NC(=O)CI,inactive
6,CN1CCc2cccc(Cl)c2CC1,inactive
7,c1ccc2cc(CC3=NCCN3)ccc2c1,inactive
8,NCCc1ccc(S(=O)(=O)F)cc1,inactive
9,Cc1c2ccncc2c(C)c2c1[nH]c1ccccc12,inactive
10,Cc1[nH]c2ccc(O)cc2c1CCN,inactive
11,N#CCCN,inactive
12,NNC(N)=O,inactive
13,NNC(=O)c1ccc(O)cc1,inactive
14,COc1ccc2[nH]cc(CCN)c2c1,inactive
15,C[N+]1(C)[C@@H]2CC[C@H]1CC(OC(=O)c1c[nH]c3ccccc13)C2 (stereo not given in full),inactive
16,CN1CCC(c2c[nH]c3ccc(O)cc23)CC1,inactive
17,O=C(O)c1cc[c]([Hg][Cl])cc1,25.1 µM (active)
18,CCCN(CCC)CCc1c[nH]c2ccc(C(N)=O)cc12,inactive
19,CCCN(CCC)[C@H]1CCc2c(F)ccc(O)c2C1,inactive
20,NC(N)=NOCC[C@H](N)C(=O)O,inactive

row,Structure (SMILES),Potency
1,CCCn1c(C)c(C(=O)c2ccc3ccccc3c2)c2ccccc21,inactive
2,CC(C)(C)c1cc(C=C(C#N)C#N)cc(C(C)(C)C)c1O,inactive
3,CP(=O)(O)C1=CCNCC1,inactive
4,C[N+](C)(C)CCOC(=O)CBr,inactive
5,CCS(=O)(=O)Nc1cccc(C(=C2CCCCC2)c2cnc[nH]2)c1,inactive
6,O=[N+]([O-])c1cc(O)c(O)c([N+](=O)[O-])c1,inactive
7,O=P(O)(O)C(Cl)(Cl)P(=O)(O)O,inactive
8,c1ccc2c(c1)[I+]c1ccccc1-2,inactive
9,CCCN(CCC)[C@@H]1CCc2cccc(O)c2C1,inactive
10,O=C1C=CC(=O)C=C1,inactive
11,OCc1cnc[nH]1,inactive
12,C[C@H](N)CN1CCc2ccc(Br)cc21,inactive
13,Nc1ccc(CCN2CCN(c3cccc(C(F)(F)F)c3)CC2)cc1,inactive
14,N[C@@H](Cn1oc(=O)[nH]c1=O)C(=O)O,inactive
15,O=[N+]([O-])c1ccc2nc(N3CCNCC3)ccc2c1,inactive
16,CC(C)NP(=O)(NC(C)C)OP(=O)(NC(C)C)NC(C)C,inactive
17,CCCN(CCC)C1Cc2cc(OC)c(OC)cc2C1,inactive
18,COc1ccc2c(c1)/C(=C/c1cnc[nH]1)C(=O)N2,inactive
19,CNC(=O)OCC[N+](C)(C)C,inactive
20,CCCN(CCC)CCc1ccc(O)c(O)c1,inactive
